According to PubChem BioAssay AID1948 (National Center for Advancing Translational Sciences (NCATS), 2009):
The whole screen tested about 110,000 compounds, of which about 20 (0.02%) were called active. Not shown: some 2% with an inconclusive outcome. Calls follow the shape of the dose curve; as a rule, active = well fitted activation curve with a large enough effect; inconclusive = small, poorly fitted or top-dose-only effect; inactive = no such curve, though single readings can be large or run the other way. What follows is part of a selection rich in actives, with near analogues and random picks from the rest.

Assay: qHTS Assay for Compounds that Induce Erasure of Genomic Imprints;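 also: 0% = negative control wells on the plate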
Details: mouse ES Peg3-LacZ reporter, beta-gal luminescence, 40 h; series mostly up to 10.9 µM; activity change, positive = activation: at the top concentration
From the text: qHTS Assay for Compounds that Induce Erasure of Genomic Imprints NIH Chemical Genomics Center [NCGC] NIH Molecular Libraries Screening Centers Network [MLSCN] Assay Submitter (PI): JEFFRIES, SEAN, NCGC, University of Cambridge NCGC Peg3 Imprinting Assay Overview Genomic imprinting is the epigenetic process whereby genes are expressed in a parent of origin fashion. […] Unlike some forms of epigenetic silencing that can be overcome by overexpression of transcription factors, genomic imprinting stably represses the expression of one allele despite potentially high levels of expression from the other allele. […] During mouse embryonic day 11.5 imprints are erased in PGCs so that sex specific imprints can be reestablished during gametogenesis. Embryonic germ (EG) cells can be derived from developing PGCs at embryonic day 11.5 and these cells often lack genomic imprints. […] Embryonic stem (ES) cells are a cell type similar to EG cells in phenotype and transcriptional profile, yet ES cells maintain genomic imprints. This similarity between ES and EG cells prompted us to use ES cells to look for factors which could induce imprint erasure. To investigate the stability of genomic imprinting, ES cells were derived from mice with an insertion of a LacZ-Neomycin reporter construct in the Peg3 locus. Peg3 is an imprinted locus where gene expression is restricted to the paternal allele. […] Using LacZ expression we are able to monitor the state of the Peg3 imprint. In order to dissect the mechanisms involved in imprint erasure using a forward chemical genetics approach we developed a cell based phenotype assay using an endogenous silence imprinted locus. This assay utilizes maternally inherited Peg3LacZ-Neo ES cells by monitoring the LacZ expression from the normally silent Peg3 allele. To facilitate screening, high-density feeder-free ES cell culture has been optimized so that ES cells can be grown in 1536 for over four days without feeding or washes. The assay uses a luminescence based read out for LacZ activity and is a homogenous assay optimal for HTS.
NCGC Peg3 Imprinting Assay Protocol Summary ES cell lines were derived from blastocysts taken from Peg3LacZ-Neo x129 matings. Lines were sexed and genotyped for the Peg3LacZ-Neo allele. Female cells carrying the reporter allele were used in this study. Cells were derived on a layer of mouse embryonic fibroblasts and passaged multiple times before switching to feeder free culture. Cells were maintained feeder free on gelatin coated dishes in DMEM/F12 media supplemented with 15% FBS, 2mM L-glutamine, 100 units/ml penicillin, 100ug/ml streptomycin, 0.1mM MEM nonessential amino acids, 1mM sodium pyruvate, 0.1% sodium bicarbonate, 0.1mM 2-Mercaptoethanol, and 400 units/ml leukemia inhibitory factor (LIF) at 37C with 5% CO2. The assay was performed in 1536-well format. A single luminescence read was taken at the end of the assay and the data was normalized by plate to internal negative controls. Maximum efficacy and AC50 values were calculated from dose-response data using the standard Hill equation. 1536 well plates were filled with 0.5ul of 0.1% gelatin per well, spun down and incubated for at least 30 min at 37C. The ES cells were then trypsini Peg3 1536-well assay protocol: (1)Plate 0.5ul/well 0.1% gelatin in white tissue culture treated 1536-well plates, spin and incubate at 37C for at least 30 min. (2)Add 5ul/well (300 cells) of ES cell suspension from freshly trypsinized cells and incubate at 37C, 5% CO2 for 40 hours. (3)Add 5ul/well of freshly prepared BetaGlo solution and incubate at room temperature for 5 minutes. (4)Read luminescence on the ViewLux plate reader. Keywords Genomic Imprinting, Germ Cells, Embryonic Stem Cell, DNA Methylation, Peg3, qHTS, NIH roadmap, NCGC

Activity change, positive = activation, inactive:
O=C(Nc1ccc(F)cc1F)c1cnn(-c2ccc(F)cc2)c1-n1cccc1 4.84%
O=C1CC(c2ccc(F)cc2F)c2cc3c(cc2N1)OCO3 (centres undefined) -10.5%
CCCC(=O)Nc1cc2nn(-c3ccccc3)nc2cc1C -25.6%
COc1ccc(NC(=O)C(=O)NCc2ccco2)cc1 -6.52%
Cc1cc(NS(=O)(=O)c2ccc3oc(=O)c4ncn(C)c4c3c2)ccc1Br 8.33%
COc1ccc(OC)c(NC(=O)CSC2=Nc3ccccc3C3=NC(CC(=O)NCc4ccc(F)cc4)C(=O)N23)c1 (centres undefined) -6.91%
Cc1cccc(CSc2nc3ccncc3n2Cc2ccc(C(=O)O)cc2)c1 -11.1%
CCOc1ccc(OCC)c(NC(=O)c2cc(C)nc3c2c(C)nn3-c2cccc(Cl)c2C)c1 8.2%
CCOC(=O)c1ccc(NC(=O)CC2C(=O)N(c3ccccc3)C(=O)N2Cc2cccs2)cc1 (centres undefined) 7.18%
Cn1cc(S(=O)(=O)N2CCCCCC2)cc1C(=O)N1CCN(c2ccc(F)cc2)CC1 -9.82%
CCOC(=O)c1cnc2c(C)cc(C)cc2c1Nc1ccc(N2CCOCC2)cc1 -14.4%
COC(=O)CN1C(=O)CSc2ccc(S(=O)(=O)Nc3cc(C)ccc3C)cc21 2.15%
CCN(CCCNC(=O)c1cc2c(=O)n(CC)c3ccccc3c2s1)Cc1ccccc1 -11.1%
Cc1oc2ncn(CC(C)C)c(=O)c2c1C(=O)N1CCN(c2ccccc2F)CC1 19.9%
CCC(=O)Nc1cccc(-c2nc3cc(C)ccc3o2)c1 -34%
COc1ccc(CNC(=O)CSCc2nc(-c3ccccc3F)oc2C)cc1 -11%
CC(=O)Nc1cccc(NC(=O)CSc2nccn2Cc2ccc3c(c2)OCO3)c1 -8.32%
Cc1ccccc1CNC(=O)CCc1cn(Cc2ccccc2C)c2ccccc12 -11.9%
Cc1cc(C)c(-c2n[nH]c3c2C(c2ccccc2F)N(CCO)C3=O)c(O)c1 (centres undefined) -12.1%
Cc1nn(-c2ccc(F)cc2)c(-n2cccc2)c1C(=O)N1CCN(c2ccccc2)CC1 -3.32%
Cc1ccc(C(=O)NCCSc2c(C)[nH]c3ccccc23)cc1C -7.06%
CCc1ccc(NC(=O)c2cc3c(=O)n(Cc4cccnc4)ccc3nc2C)cc1 -7.76%
Cc1cccn2c(=O)c(C(=O)NC(C)c3ccccc3)cnc12 (centres undefined) -15.7%
CCOc1ccc(CNC(=O)C2CCCN(c3nnc(C)c4c(C)n(-c5ccccc5)nc34)C2)cc1 (centres undefined) -17.4%
COc1ccccc1CNS(=O)(=O)c1cc(Br)cc2c1N(C(C)=O)C(C)C2 (centres undefined) -8.34%
Cc1csc2nc(COC(=O)c3ccc(NC(=O)COc4ccccc4F)cc3)cc(=O)n12 -15.4%
CCc1ccccc1NC(=O)Cn1c(=O)n(CC2CCC(C(=O)NCCc3ccccc3)CC2)c(=O)c2ccccc21 (centres undefined) -9.17%
Cc1ccc(S(=O)(=O)N2CCC(Oc3ccc(-n4cnnn4)cc3)CC2)cc1 -8.14%
COc1ccc(C(=O)c2oc3ccccc3c2NC(=O)COc2cccc(C)c2)cc1 -16.2%
CCOc1ccc(CCNC(=O)Cn2nc(CC)n3c(cc4sc(CC)cc43)c2=O)cc1OCC 4.59%
CCOc1ccc(CCNC(=O)C2=C(C)C(=O)OC23CCC(C)CC3)cc1OCC (centres undefined) 7.79%
CCc1cnc2c(c1SCC(=O)N1CCC(C)CC1)c(=O)n(C)c(=O)n2C 9.05%
CCOCCCn1c(SCC(=O)Nc2ccc(CC)cc2)nc2ccccc2c1=O -2.25%
Cc1ccn2c(Nc3ccc4c(c3)OCCO4)c(-c3ccc(C)s3)nc2c1 -21.3%
Cc1ccc(OCC(=O)Nc2ccc(Cl)c(-c3nc4ccccc4[nH]3)c2)cc1C -9.61%
CCOC(=O)c1ccc(NC(=O)Cn2c(=O)n(-c3ccc(C)cc3)c(=O)c3c2cnn3C)cc1 -10.8%
CCOc1ccc(NC(=O)c2cn(C3CCCCC3)c(=O)c3c2c2ccccc2n3C)cc1 3.89%
COc1ccc(CNC(=O)c2cc3c(=O)[nH]c4ccccc4c3s2)cc1 14.7%
CCCC(=O)Nc1ccc(NC(=O)c2sc3ccccc3c2Cl)cc1 -17.3%
Cc1ccc(SCC(=O)Nc2ccc3oc(-c4ccccc4C)nc3c2)cc1 -13.5%
COc1ccc(OCc2ccc(-c3nc(C#N)c(N4CCN(c5ccccc5)CC4)o3)o2)cc1 -12.1%
Cc1cccc(C(=O)N2c3nc(-c4ccco4)nn3C3(CCCCC3)[C@@H]3CCCC[C@@H]32)c1 -2.39%
O=c1c(=O)n(Cc2c(F)cccc2Cl)ccn1Cc1ccccc1 -15.9%
Cc1cc(NS(=O)(=O)c2ccc(NC(=O)c3ccccc3C)cc2)nc(C)n1 20.1%
COc1ccc(S(=O)(=O)NCC(c2ccc(N(C)C)cc2)N2CCCC2)cc1 (centres undefined) -12.1%
CCc1ccc(S(=O)(=O)Nc2cc3c(C(=O)OCc4ccccc4)c(C)oc3c3ccccc23)cc1 -22.6%
Cc1nnc(C)n1-c1ccc(C(=O)Nc2cccc(Br)c2)cc1 -11.1%
COc1ccc(C(=O)Nc2cccc(C(=O)OCc3cc(=O)n4c5c(sc4n3)CCCC5)c2)cc1 -92.1%
Cc1c(CNC2CCCCC2)c(C(=O)O)c(C)n1Cc1cccc(Cl)c1 -11%
CC(C)Oc1ccc(CNC(=O)C2CCN(c3nc4ccccc4n(C)c3=O)CC2)cc1 -2.14%
COc1ccc(S(=O)(=O)NCc2cccn2Cc2cccc(C)c2)cc1 -13.3%
CCOc1ccc(CNC(=O)c2cc(=O)[nH]c3ccc(S(=O)(=O)N4CCCCC4)cc23)cc1 -16.4%
COc1ccc(Cl)cc1-n1c(CCC(=O)O)ccc1-c1ccc(C)cc1 4.72%
O=C(Nc1ccc2nc(SCCOc3ccccc3)sc2c1)c1ccco1 -16.3%
CC1CCCCN1S(=O)(=O)c1ccc(F)c(C(=O)Nc2ccccc2C(F)(F)F)c1 (centres undefined) 15.3%
CCOc1cc(C2C(C(=O)OC)=C(C)NC3=C2C(=O)c2ccccc23)ccc1O (centres undefined) -3.7%
CN(Cc1ccccc1)S(=O)(=O)c1ccc(F)c(C(=O)Nc2cccc(Cl)c2Cl)c1 -33.7%
CC1CN(C(=O)N2CCC(C(=O)NCc3cccs3)CC2)c2ccccc2O1 (centres undefined) -8.54%
CCSc1nnc(NC(=O)c2cc(=O)c3cc(C)c(C)cc3o2)s1 -10.3%
C[C@@]12CCC(=O)C=C1CC[C@H]1C2[C@@H](O)C[C@]2(C)[C@@H]1CC[C@@]2(O)C(=O)COC(=O)C1CCCC1 (some centres undefined) -4.6%
Cc1ccc(F)cc1NC(=O)CCSc1nc(-c2ccco2)cc(C(F)(F)F)n1 5.17%
O=C(CSc1nc(=O)n(Cc2cccnc2)c2c1CCC2)Nc1ccc(F)cc1F 19.5%
COCCCNC(=O)c1ccc(NC(=O)c2nsc3ccccc23)cc1 2.98%
O=c1cc(COc2cccc(C(F)(F)F)c2)nc2sc3c(n12)CCCC3 20.1%
CN1c2ccc(Cl)cc2-c2nc(SCC(=O)Nc3cc(F)ccc3F)ncc2S1(=O)=O -6.64%
COc1ccc(Cn2cc(C(=O)c3ccc(C)cc3)c(=O)c3cc(OC)c(OC)cc32)cc1 -10.5%
OC[C@H]1O[C@@H](n2cnc3c(NC4CCCC4)ncnc32)[C@H](O)[C@H]1O -11.3% [at 60.7 µM]
CCc1ccc(NC(=O)c2sc3nc4c(cc3c2N)CN(CC)CC4)cc1 -5.27%
COc1ccc(CNc2nc(-c3ccc(Cl)cc3)nn2S(=O)(=O)c2ccc(C)cc2)cc1 -11.7%
Cc1ccccc1NC(=O)Cn1c(=O)n(CCCCC(=O)NCc2ccccc2Cl)c(=O)c2ccccc21 -1.68%
CCOC(=O)N1CCC(NC(=O)c2cnn(-c3cccc(C)c3)c2C2CCN(C(=O)OC(C)(C)C)CC2)CC1 -7.69%
COc1ccc(N(CC(=O)NCCc2ccc(Cl)cc2)S(=O)(=O)c2c(C)nn(C)c2C)cc1 15.7%
Fc1ccc(CSc2nc(NCc3ccccc3)c3ccccc3n2)cc1 -6.21%
CCC(Sc1nc2n[nH]c(C)c2c(=N)n1-c1ccccc1Cl)C(=O)N(CC)CC (centres undefined) -7.79%
CCOc1ccc(N(CC)S(=O)(=O)N2CCCC(C(=O)Nc3ccc(C(C)=O)cc3)C2)cc1 (centres undefined) -20.5%
Cc1ccc(C(=O)Nc2ccc(C(=O)O)cc2)cc1S(=O)(=O)Nc1ccccc1 -5.39%
COc1ccccc1NC(=O)c1cc(C2CC2)nc2c1c(C)nn2-c1ccc(C)cc1 -7.45%
Cc1ccc(C)c(NC(=O)CSC2=Nc3ccccc3N=C(c3ccc(F)cc3)C2)c1 -7.52%
CC1CCC(N2CC(=O)N(CCC3=CCCCC3)C(c3ccc(F)cc3)C2=O)CC1 (centres undefined) -12.5%
CCCCCn1c(CCCNC(=O)c2ccccc2OC)nc2ccccc21 -12.7%
COc1ccccc1Nc1cc(C(=O)NCCCN(C)C2CCCCC2)c2ccccc2n1 21%
Cc1nn(-c2ccc(N3CCCCC3)nn2)c(C)c1CCC(=O)NCc1ccc(F)cc1 -10.3%
COc1ccc(CNc2nc(-c3ccc(Cl)cc3)nn2C(=O)c2ccccc2)cc1 -3.8%
CCN(CC)CCNC(=O)Cn1ncc2c3ccccc3n(Cc3ccccc3C)c2c1=O -5.94%
COC(=O)c1ccccc1NC(=O)c1ccc2c(=O)n3c(nc2c1)CCCCC3 -6.07%
Cc1cc(C)cc(Nc2ncnc3onc(-c4ccc(F)cc4)c23)c1 18.6%
COc1cc(NC(=O)CCNC(=O)Cn2ccc3ccccc3c2=O)cc(OC)c1OC -5.74%
Cc1c(NC(=O)C(C)(C)C)cccc1-c1nc2ccccc2s1 -11.3%
CCN1CCN(c2cc(C)c3cc(NC(=O)c4cc(Cl)ccc4OC)ccc3n2)CC1 -33.9%
CCOC(=O)c1ccccc1NC(=O)c1nn(-c2ccc(OC)c(Cl)c2)c(=O)c2c1c1ccccc1n2C 22.8%
CCC(=O)Nc1c(C(=O)N2CCN(c3ccc(F)cc3)CC2)oc2ccccc12 -6.14%
CN(C)S(=O)(=O)c1ccc(C(=O)N(Cc2cccnc2)c2nc3c(F)cc(F)cc3s2)cc1 -7.79%
CCc1cc2c(cc3c(=O)n(CC(=O)N4CCN(c5cc(Cl)ccc5C)CC4)nc(CC)n32)s1 3.78%
CC1=C(C(=O)Nc2ccccc2Cl)C(c2cccs2)n2ncnc2N1 (centres undefined) -9.9%
Cc1ccc(CN(C(=O)c2ccccc2[N+](=O)[O-])c2ccccn2)cc1 -12.4%
CCCN(C(=O)Cn1cc(S(=O)(=O)N2CCN(c3ccccc3F)CC2)c2ccccc2c1=O)c1cccc(C)c1 -16.3%
CC(=O)Nc1ccc(S(=O)(=O)NCC2CCC(C(=O)NCCc3ccccc3)CC2)cc1 (centres undefined) -11%
CCOc1ccc(C2C(=O)N(C3CCCCC3)CC(=O)N2CCC2=CCCCC2)cc1OC (centres undefined) 6.2%
Cc1ccc(-n2nc(CO)c(C(=O)NCCc3ccccc3)n2)cc1 -11.8%
CCc1nonc1NC(=O)c1oc2ccc(Cl)cc2c1C -14.9%
O=C(CSc1nc(Nc2ccc(F)c(F)c2)c2ccccc2n1)c1ccc(Cl)cc1 -13%
Cc1ccc(CN2C(=O)SC(Nc3ccccc3)C2=O)cc1 (centres undefined) 3.26%
Cc1cc(C)cc(NC(=O)CCS(=O)(=O)c2cc3c4c(c2)CCN4C(=O)CC3)c1 -5.47%
CCc1nnc(SCc2c(F)cccc2Cl)c2cc3sccc3n12 4.75%
